Records with an inconclusive call do not appear. Activity calls are given as the source filed them. Unless noted, calls follow the shape of the dose curve; as a rule, active = well fitted curve in the direction sought with a large enough effect in the repeat runs; inconclusive = weak or mixed curves; inactive = no such curve, though single readings can be large; an effect the other way counts as inactive or inconclusive.
What was measured:
[1] = qHTS assay to identify small molecule agonists of the peroxisome proliferator-activated receptor delta (PPARd) signaling pathway - cell viability counter screen (AID 743211); also: nearly all actives have a fitted effect of over 55% in size
In short: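 Luminescent ATP viability assay (CellTiter-Glo, 30 min RT) in UAS-bla HEK293H cells carrying the PPAR delta reporter construct, 3000 cells/well, after a 17 h compound treatment at 37 C.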

[2] = target: Peroxisome proliferator-activated receptor delta (Homo sapiens) (UniProt Q03181); assay: qHTS assay to identify small molecule agonists of the peroxisome proliferator-activated receptor delta (PPARd) signaling pathway (AID 743212; calls by dose curve)
In short: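 GeneBLAzer PPARd UAS-bla HEK293H cells (beta-lactamase reporter under UAS control), plated and rested 5 h at 37 C, then exposed to compounds in DMSO at 37 C; LiveBLAzer B/G FRET substrate added, 2 h room temperature, fluorescence read.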

[3] = qHTS assay to identify small molecule antagonists of the peroxisome proliferator-activated receptor delta (PPARd) signaling pathway - cell viability counter screen (AID 743213); also: nearly all actives have a fitted effect of over 50% in size
In short: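 Agonist-stimulated (L165041, 300 nM final) HEK293H PPARd UAS-bla cells are exposed to compounds for 17 h at 37 C, and ATP-based luminescence (CellTiter-Glo) from the same wells reports cytotoxicity.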

[4] = target: Peroxisome proliferator-activated receptor delta (Homo sapiens) (UniProt Q03181); assay: qHTS assay to identify small molecule antagonists of the peroxisome proliferator-activated receptor delta (PPARd) signaling pathway (AID 743215; active = well fitted inhibition curve with a large enough effect in the signal ratio in the repeat runs, not every such curve was filed as active; the % refers to the signal ratio; also: series mostly up to about 62 µM)
In short: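 Antagonist-mode beta-lactamase reporter screen: HEK293H cells with UAS-bla under PPARd control, stimulated by 300 nM L165041 (final) alongside test compound for 17 h at 37 C, then FRET fluorescence after 2 h substrate incubation.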

[5] = target: Bile acid receptor (Homo sapiens) (UniProt Q96RI1); assay: qHTS assay to identify small molecule antagonists of the farnesoid-X-receptor (FXR) signaling pathway (AID 743217; active = well fitted inhibition curve with a large enough effect in the signal ratio in the repeat runs, not every such curve was filed as active; the % refers to the signal ratio)
In short: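 Beta-lactamase reporter under UAS control in HEK 293T cells; compound exposure 16 h at 37 °C in the presence of chenodeoxycholic acid (50 uM final); signal from B/G FRET substrate after 2 h at room temperature.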

[6] = qHTS assay to identify small molecule agonists of the farnesoid-X-receptor (FXR) signaling pathway - cell viability counter screen (AID 743218); also: nearly all actives have a fitted effect of over 45% in size
In short: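 In GeneBLAzer FXR-UAS-bla HEK 293T cells, compounds act for 16 h at 37 C. Cell viability is then scored in the reporter wells by CellTiter-Glo, 30 min at RT, luminescence.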

[7] = target: Bile acid receptor (Homo sapiens) (UniProt Q96RI1); assay: qHTS assay to identify small molecule agonists of the farnesoid-X-receptor (FXR) signaling pathway (AID 743220; active = well fitted activation curve with a large enough effect in the signal ratio in the repeat runs, not every such curve was filed as active; the % refers to the signal ratio)
In short: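 Beta-lactamase reporter under UAS control in GeneBLAzer FXR HEK 293T cells (5000/well) measured with LiveBLAzer FRET substrate after 2 h at room temperature. Compound exposure lasted 16 h at 37C.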

[8] = qHTS assay to identify small molecule antagonists of the farnesoid-X-receptor (FXR) signaling pathway - cell viability counter screen (AID 743221; active = well fitted cell-killing curve with a large enough effect in the repeat runs, not every such curve was filed as active; also: nearly all actives have a fitted effect of over 50% in size)
In short: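 In GeneBLAzer FXR-UAS-bla HEK 293T cells stimulated with 50 uM chenodeoxycholic acid (final), compounds acted for 16 h at 37 C. Viability was assessed afterwards by CellTiter-Glo luminescence.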

[9] = target: Vitamin D3 receptor (Homo sapiens) (UniProt P11473); assay: qHTS assay to identify small molecule agonists of the vitamin D receptor (VDR) signaling pathway (AID 743222; calls by dose curve)
In short: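 Agonist activity measured in VDR-bla reporter cells. Exposure 16 h, 37C, 5% CO2; detection by B/G FRET substrate, 2 h RT.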

[10] = target: Vitamin D3 receptor (Homo sapiens) (UniProt P11473); assay: qHTS assay to identify small molecule antagonists of the vitamin D receptor (VDR) signaling pathway (AID 743223; active = well fitted inhibition curve with a large enough effect in the signal ratio in the repeat runs, not every such curve was filed as active; the % refers to the signal ratio)
In short: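 Agonist 1alpha,25-dihydroxyvitamin D3 (3 nM in well) was added with each compound to VDR-bla cells preincubated 4 h. Cells stood 16 h at 37C, then FRET substrate 2 h at room temperature; fluorescence intensity recorded.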
% is scaled to controls: 0 for no effect and ±100 for the full control effect.

Bile acid receptor (Homo sapiens), sequence (Q96RI1 whole entry, looked up): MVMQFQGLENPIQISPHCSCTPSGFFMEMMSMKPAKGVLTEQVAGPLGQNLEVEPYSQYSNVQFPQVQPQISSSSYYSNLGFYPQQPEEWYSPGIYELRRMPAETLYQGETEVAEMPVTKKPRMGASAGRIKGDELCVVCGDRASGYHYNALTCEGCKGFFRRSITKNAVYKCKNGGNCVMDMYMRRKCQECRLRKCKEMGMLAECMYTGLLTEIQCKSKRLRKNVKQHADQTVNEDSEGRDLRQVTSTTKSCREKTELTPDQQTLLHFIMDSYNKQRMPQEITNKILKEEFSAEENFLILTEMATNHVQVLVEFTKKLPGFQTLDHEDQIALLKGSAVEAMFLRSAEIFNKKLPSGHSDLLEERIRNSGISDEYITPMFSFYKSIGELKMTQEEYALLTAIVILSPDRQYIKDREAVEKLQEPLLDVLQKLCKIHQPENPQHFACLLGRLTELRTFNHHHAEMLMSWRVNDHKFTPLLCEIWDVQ
Peroxisome proliferator-activated receptor delta (Homo sapiens), sequence (Q03181 whole entry, looked up): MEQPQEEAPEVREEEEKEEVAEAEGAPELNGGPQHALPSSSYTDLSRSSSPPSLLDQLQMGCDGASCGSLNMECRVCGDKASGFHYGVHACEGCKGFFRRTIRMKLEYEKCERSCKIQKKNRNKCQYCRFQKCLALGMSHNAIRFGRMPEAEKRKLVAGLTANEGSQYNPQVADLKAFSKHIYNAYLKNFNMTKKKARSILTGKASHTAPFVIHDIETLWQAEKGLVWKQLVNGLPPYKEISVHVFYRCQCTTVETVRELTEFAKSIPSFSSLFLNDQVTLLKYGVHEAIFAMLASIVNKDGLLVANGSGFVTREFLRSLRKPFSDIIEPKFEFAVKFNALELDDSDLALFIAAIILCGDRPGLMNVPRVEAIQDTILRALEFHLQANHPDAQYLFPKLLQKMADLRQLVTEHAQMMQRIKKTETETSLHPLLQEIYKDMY
Vitamin D3 receptor (Homo sapiens), sequence (P11473 whole entry, looked up): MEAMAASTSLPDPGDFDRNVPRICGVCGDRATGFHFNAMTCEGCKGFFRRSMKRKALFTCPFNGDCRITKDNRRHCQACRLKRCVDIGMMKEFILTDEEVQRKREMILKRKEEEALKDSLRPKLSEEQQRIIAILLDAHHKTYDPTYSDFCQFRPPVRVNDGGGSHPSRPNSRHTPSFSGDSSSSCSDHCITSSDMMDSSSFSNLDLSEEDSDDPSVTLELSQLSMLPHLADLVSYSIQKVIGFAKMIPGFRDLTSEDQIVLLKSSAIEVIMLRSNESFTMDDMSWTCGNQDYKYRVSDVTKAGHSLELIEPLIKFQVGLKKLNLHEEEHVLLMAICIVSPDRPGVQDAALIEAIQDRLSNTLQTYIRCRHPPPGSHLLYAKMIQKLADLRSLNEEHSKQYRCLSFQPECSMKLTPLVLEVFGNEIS

O=C1c2ccccc2C(=O)c2cc(Cl)ccc21
inactive: activity change, negative = cytotoxicity [1] -0.0176% [at 5.95 µM] | activation [2] -1.6% [at 5.95 µM] | viability change, negative = cytotoxic [3] 3.97% [at 6.26 µM] | ratio activity, negative = inhibition [4] 5.48% [at 6.26 µM] | activity change, negative = inhibition [5] -1.25% [at 5.95 µM] | viability change, negative = cytotoxic [6] -3.87% [at 5.95 µM] | activation [7] 0.306% [at 5.95 µM] | activity change, negative = cytotoxicity [8] -3.54% [at 5.95 µM] | activation [9] -5.27% [at 6.01 µM] | activity change, negative = inhibition [10] -12.7% [at 6.95 µM]

O=C(O)CSCC(=O)NC1CCSC1=O (stereo unspecified)
inactive: outcome [1] | outcome [2] | outcome [3] | outcome [4] | outcome [5] | outcome [6] | outcome [8] | outcome [9]

Cc1ccc(N)cc1S(=O)(=O)O
inactive: outcome [1] | outcome [2] | outcome [3] | outcome [4] | outcome [5] | outcome [6] | outcome [8] | outcome [9]

CC(C)Cn1cnc2c1c(=O)n(C)c(=O)n2C
inactive: outcome [1] | outcome [2] | outcome [3] | outcome [4] | outcome [5] | outcome [7] | outcome [9] | outcome [10]

OC1(c2ccc(Cl)cc2)CCNCC1
inactive: outcome [1] | outcome [2] | outcome [3] | outcome [4] | outcome [5] | outcome [6] | outcome [7] | outcome [8] | outcome [9] | outcome [10]

C=CC(=O)OCC1CCCO1 (stereo unspecified)
inactive: outcome [1] | outcome [2] | outcome [3] | outcome [4] | outcome [5] | outcome [7] | outcome [8]

CCCCCCCCCCCCCBr
inactive: outcome [1] | outcome [2] | outcome [3] | outcome [4] | outcome [5] | outcome [6] | outcome [7] | outcome [8]

O=NN(CCCl)C(=O)NC1CCCCC1
inactive: outcome [1] | outcome [2] | outcome [3] | outcome [4] | outcome [5] | outcome [7] | outcome [8]

CC(=O)CC(=O)Nc1ccc(C)cc1C
inactive: outcome [1] | outcome [2] | outcome [3] | outcome [4] | outcome [5] | outcome [6] | outcome [7] | outcome [8]

NCc1ccc(S(N)(=O)=O)cc1
inactive: outcome [1] | outcome [2] | outcome [3] | outcome [4] | outcome [5] | outcome [6] | outcome [7] | outcome [8] | outcome [9] | outcome [10]

OCC1CCC(CO)CC1 (stereo unspecified)
inactive: outcome [1] | outcome [2] | outcome [3] | outcome [4] | outcome [5] | outcome [7] | outcome [8] | outcome [9] | outcome [10]

CC(C)=CCC/C(C)=C/COC=O
inactive: outcome [1] | outcome [2] | outcome [3] | outcome [4] | outcome [6] | outcome [8] | outcome [10]

CCCSSCCC
inactive: outcome [1] | outcome [2] | outcome [3] | outcome [4] | outcome [6] | outcome [8] | outcome [9] | outcome [10]

C=CCSSCCC
inactive: outcome [1] | outcome [2] | outcome [3] | outcome [4] | outcome [6] | outcome [8] | outcome [9] | outcome [10]

Cn1c(=O)c2[nH]c(Br)nc2n(C)c1=O
inactive: outcome [1] | outcome [2] | outcome [3] | outcome [4] | outcome [6] | outcome [8] | outcome [9] | outcome [10]

COC(C)(OC)OC
inactive: outcome [1] | outcome [2] | outcome [3] | outcome [4] | outcome [6] | outcome [8] | outcome [9] | outcome [10]

CC1(C)O[C@H]2CC(=O)OC[C@]23[C@H]2CC[C@@]4(C)[C@H](c5ccoc5)OC(=O)[C@H]5O[C@]54[C@]2(C)C(=O)C[C@@H]13
inactive: outcome [1] | outcome [2] | outcome [3] | outcome [4] | outcome [6] | outcome [8] | outcome [9] | outcome [10]

CC(C)=CCC[C@@](C)(O)[C@H]1CC=C(C)CC1
inactive: outcome [1] | outcome [2] | outcome [3] | outcome [4] | outcome [6] | outcome [8] | outcome [9] | outcome [10]

C=CCCCC
inactive: outcome [1] | outcome [2] | outcome [3] | outcome [4] | outcome [6] | outcome [8]

OCCN1CCOCC1
inactive: outcome [1] | outcome [2] | outcome [3] | outcome [4] | outcome [8]

CCCCSCCCC
inactive: outcome [1] | outcome [2] | outcome [3] | outcome [4] | outcome [6] | outcome [8]

CN(C)CCOC(=O)C(c1ccccc1)C1(O)CCCC1 (stereo unspecified)
inactive: outcome [1] | outcome [2] | outcome [3] | outcome [4] | outcome [6] | outcome [8] | outcome [9] | outcome [10]

O=C(O)CCCCCC(=O)O
inactive: outcome [1] | outcome [2] | outcome [3] | outcome [4] | outcome [6] | outcome [8] | outcome [9] | outcome [10]

COCCc1ccccn1
inactive: outcome [1] | outcome [2] | outcome [3] | outcome [4] | outcome [6] | outcome [8]

CC/C=C\CCOC(=O)c1ccccc1O
inactive: outcome [1] | outcome [2] | outcome [3] | outcome [4] | outcome [6] | outcome [8] | outcome [9] | outcome [10]

Cc1ncc([N+](=O)[O-])n1CC(C)O (stereo unspecified)
inactive: outcome [1] | outcome [2] | outcome [3] | outcome [4] | outcome [6] | outcome [8] | outcome [9] | outcome [10]

CC(C)COC(=O)c1ccccc1
inactive: outcome [1] | outcome [2] | outcome [3] | outcome [4] | outcome [6] | outcome [9] | outcome [10]

Nc1nc(-c2ccccc2)c(Br)c(=O)[nH]1
inactive: outcome [1] | outcome [2] | outcome [3] | outcome [4] | outcome [6] | outcome [8] | outcome [9] | outcome [10]

CCCC(=O)Nc1ccc(OCC(O)CNC(C)C)c(C(C)=O)c1 (stereo unspecified)
inactive: outcome [1] | outcome [2] | outcome [3] | outcome [4] | outcome [6] | outcome [8] | outcome [9] | outcome [10]
